# In PubChem BioAssay (Tox21):
# Unmarked numbers belong to inactive results. Inconclusive results are not listed. Entries that show only a call come without a potency. Calls of active or inactive are those of the source. Unless noted, the call rests on the fitted dose curve; in most records, active means well fitted curve in the direction sought with a large enough effect in the repeat runs; inconclusive means weak or mixed curves; inactive means no such curve, though single readings can be large; an effect the other way counts as inactive or inconclusive.
# Assays:
# [1] = A CellTox Green Cytotoxicity Assay to monitor cytotoxicity in HepG2 cells - 32 hour (AID 1224883); further: nearly all actives have a fitted effect of over 50% in size
# How it was run: (§1)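 Cytotoxicity was tracked as dead-cell DNA fluorescence in HepG2 cells treated with test compounds at 37 C; each time-point value comes from one kinetic series spanning 0, 8, 16, 24, 32 and 40 h.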
# [2] = qHTS RealTime-Glo MT Cell Viability Assay in HepG2 cells - 16 hour (AID 1224885); further: nearly all actives have a fitted effect of over 50% in size
# How it was run: (§2)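 Real-time, nonlytic viability: 600 HepG2 cells/well mixed with NanoLuc enzyme plus prosubstrate; 5 h settle, compound (DMSO) added by pintool; luminescence monitored over 40 h at 37 C.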
# [3] = qHTS RealTime-Glo MT Cell Viability Assay in HEK293 cells - 24 hour (AID 1224886); further: nearly all actives have a fitted effect of over 50% in size; further: potency means the concentration at half of the fitted maximal effect; on activity change, negative = cytotoxicity: top concentration of the series differs between compounds
# How it was run: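 Cells + reagent dispensed (600 cells/well, HEK293) → 5 h at 37 C/5% CO2 → 23 nL compound in DMSO pinned → 40 h at 37 C → luminescence read at 0, 8, 16, 24, 32, 40 h.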
# [4] = qHTS RealTime-Glo MT Cell Viability Assay in HEK293 cells - 8 hour (AID 1224887); further: top concentration of the series differs between compounds; nearly all actives have a fitted effect of over 50% in size
# How it was run: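 Kinetic, non-lysing viability readout. Seed HEK293 (600/well) with reagent, incubate 5 h at 37 C/5% CO2, pin 23 nL compound in DMSO, incubate at 37 C, read luminescence at 0, 8, 16, 24, 32, 40 h.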
# [5] = A CellTox Green Cytotoxicity Assay to monitor cytotoxicity in HEK293 cells - 16 hour (AID 1224888); further: nearly all actives have a fitted effect of over 35% in size
# How it was run: (§3)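 Real-time, in one plate: 600 HEK293 cells/well with dead-cell DNA dye, pinned compound after 5 h, 37 C incubation over 40 h; viable cells give no appreciable fluorescence.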
# [6] = qHTS RealTime-Glo MT Cell Viability Assay in HepG2 cells - 0 hour (AID 1224889); further: nearly all actives have a fitted effect of over 50% in size
# How it was run: as §2
# [7] = A CellTox Green Cytotoxicity Assay to monitor cytotoxicity in HepG2 cells - 8 hour (AID 1224890); further: nearly all actives have a fitted effect of over 45% in size
# How it was run: as §1
# [8] = qHTS assay to identify small molecule antagonists of the estrogen receptor alpha (ER-alpha) signaling pathway using the BG1 cell line in the presence of 0.1 nM 17-beta-estradiol - cell viability counter screen (AID 1259241); further: nearly all actives have a fitted effect of over 40% in size
# How it was run: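 Measures cytotoxicity alongside the ER-alpha antagonist readout: VM7Luc4E2 cells, charcoal-stripped serum, 0.1 nM 17beta-estradiol final, 22 hr compound incubation at 37C, CellTiter-Fluor fluorescence.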
# [9] = qHTS assay to identify small molecule antagonists of the androgen receptor (AR) signaling pathway using the MDA cell line in the presence of 0.5 nM R1881 - cell viability counter screen (AID 1259242); further: nearly all actives have a fitted effect of over 45% in size
# How it was run: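 Cells seeded at 3,000/well and allowed 5 hr at 37C, 0% CO2 before compound transfer and R1881 (0.5 nM final) addition; 16 hr later, live-cell protease fluorescence indicated cytotoxicity.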
# [10] = qHTS assay to identify small molecule HDAC inhibitors (AID 1259364);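 further: wild-type HCT-116 cells with endogenous class I/II HDAC activity; top concentration of the series differs between compounds; nearly all actives have a fitted effect of over 45% in size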
# How it was run: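 HCT-116 wt cells, 1,500/well, overnight attach. Compounds (DMSO) 2 h, 37 °C. HDAC-Glo I/II, 30 min RT. Luminescence.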
# [11] = qHTS assay to identify small molecule HDAC inhibitors - cell viability counter screen (AID 1259365)
# How it was run: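 Following a 2hr exposure of overnight-plated wild-type HCT-116 cells to DMSO-delivered compounds, CellTiter-Glo was added and luminescence recorded after 30min at room temperature.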
# [12] = qHTS assay to identify small molecule agonists of the sonic hedgehog signaling (Shh) pathway - cell viability counter screen (AID 1259366); further: nearly all actives have a fitted effect of over 50% in size
# How it was run: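 After a 4hr attachment at 37C, NIH/3T3 cells bearing an integrated Gli1-driven luciferase reporter were dosed with compounds. Treatment lasted 24hr, with the final hour including CellTiter-Fluor for a fluorescence viability measurement.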
# [13] = qHTS assay to identify small molecule antagonists of the sonic hedgehog signaling (Shh) pathway - cell viability counter screen (AID 1259367); further: nearly all actives have a fitted effect of over 55% in size
# How it was run: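 Conditioned medium drove Shh signaling in 3T3 Gli1-Luc cells exposed to compounds at 37C and 5% CO2. Viability was determined from CellTiter-Fluor fluorescence, with reagent incubated 1 hr after 23 hr of treatment.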
# [14] = qHTS assay to identify small molecule antagonists of the sonic hedgehog signaling (Shh) pathway (AID 1259369; calls by dose curve; further: nearly all actives have a fitted effect of over 45% in size)
# How it was run: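 Read-out is luminescence from a firefly luciferase gene controlled by the Gli1 response element, in 3T3Gli1-Luc cells pre-incubated 4hr then exposed to compounds and conditioned medium for 24hr.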
# [15] = qHTS assay to identify small molecule phospholipidosis (PLD) inducers (AID 1259344; active means well fitted curve in the direction sought with a large enough effect; an effect the other way counts as inactive or inconclusive)
# How it was run: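 After 4 h attachment on collagen I, HepG2 cells were dosed with compound alongside LipidTOX Red, kept 24 h at 37 C, fixed, and imaged for lamellar phospholipid pits.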
# [16] = qHTS assay to identify small molecule agonists of the sonic hedgehog signaling (Shh) pathway (AID 1259368; calls by dose curve;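 further: NIH/3T3-derived 3T3Gli1-Luc cells carrying a stable Gli1-driven firefly luciferase reporter; series mostly up to about 92 µM; nearly all actives have a fitted effect of over 15% in size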)
# How it was run: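 Following a 24 hr incubation with DMSO-dissolved compounds at 37 C, 5% CO2, Gli1-Luc NIH/3T3-derived cells received luciferase reagent for 30 min at room temperature prior to luminescence measurement.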
# [17] = molecular target: Estrogen receptor beta (Homo sapiens) (UniProt Q92731); experiment: qHTS assay to identify small molecule agonists of the estrogen receptor beta (ER-beta) signaling pathway (AID 1259377; active means well fitted activation curve with a large enough effect in the signal ratio in the repeat runs, not every such curve was filed as active; the % refers to the signal ratio)
# Chain of Estrogen receptor beta (Homo sapiens) (Q92731 whole entry, looked up): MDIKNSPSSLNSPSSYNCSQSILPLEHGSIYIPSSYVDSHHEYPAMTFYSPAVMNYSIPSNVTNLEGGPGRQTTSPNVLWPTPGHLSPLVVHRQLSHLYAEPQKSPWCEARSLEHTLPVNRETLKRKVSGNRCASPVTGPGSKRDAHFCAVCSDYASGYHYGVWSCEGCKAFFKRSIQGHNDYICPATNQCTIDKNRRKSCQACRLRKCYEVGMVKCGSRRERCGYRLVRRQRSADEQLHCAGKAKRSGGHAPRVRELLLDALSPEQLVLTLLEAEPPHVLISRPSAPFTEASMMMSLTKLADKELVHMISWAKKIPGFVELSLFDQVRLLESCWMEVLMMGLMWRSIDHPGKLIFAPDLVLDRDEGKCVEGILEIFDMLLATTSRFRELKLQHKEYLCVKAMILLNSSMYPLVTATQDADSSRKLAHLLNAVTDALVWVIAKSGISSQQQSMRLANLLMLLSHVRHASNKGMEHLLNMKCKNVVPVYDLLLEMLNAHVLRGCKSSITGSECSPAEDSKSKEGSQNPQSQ
# How it was run: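 In HEK293T cells bearing a UAS-beta-lactamase reporter under ER-beta control, DMSO-delivered compounds were incubated for 16 hr at 37C. Activity was detected as fluorescence 2 hours after LiveBLAzer B/G FRET substrate addition.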
# [18] = A CellTox Green Cytotoxicity Assay to monitor cytotoxicity in HEK293 cells - 8 hour (AID 1224884); further: nearly all actives have a fitted effect of over 35% in size
# How it was run: as §3
# [19] = molecular target: Androgen receptor (Homo sapiens) (UniProt P10275); experiment: qHTS assay to identify small molecule antagonists of the androgen receptor (AR) signaling pathway using the MDA cell line in the presence of 0.5 nM R1881 (AID 1259243); further: nearly all actives have a fitted effect of over 50% in size; further: potency means the concentration at half of the fitted maximal effect
# Chain of Androgen receptor (Homo sapiens) (P10275 whole entry, looked up): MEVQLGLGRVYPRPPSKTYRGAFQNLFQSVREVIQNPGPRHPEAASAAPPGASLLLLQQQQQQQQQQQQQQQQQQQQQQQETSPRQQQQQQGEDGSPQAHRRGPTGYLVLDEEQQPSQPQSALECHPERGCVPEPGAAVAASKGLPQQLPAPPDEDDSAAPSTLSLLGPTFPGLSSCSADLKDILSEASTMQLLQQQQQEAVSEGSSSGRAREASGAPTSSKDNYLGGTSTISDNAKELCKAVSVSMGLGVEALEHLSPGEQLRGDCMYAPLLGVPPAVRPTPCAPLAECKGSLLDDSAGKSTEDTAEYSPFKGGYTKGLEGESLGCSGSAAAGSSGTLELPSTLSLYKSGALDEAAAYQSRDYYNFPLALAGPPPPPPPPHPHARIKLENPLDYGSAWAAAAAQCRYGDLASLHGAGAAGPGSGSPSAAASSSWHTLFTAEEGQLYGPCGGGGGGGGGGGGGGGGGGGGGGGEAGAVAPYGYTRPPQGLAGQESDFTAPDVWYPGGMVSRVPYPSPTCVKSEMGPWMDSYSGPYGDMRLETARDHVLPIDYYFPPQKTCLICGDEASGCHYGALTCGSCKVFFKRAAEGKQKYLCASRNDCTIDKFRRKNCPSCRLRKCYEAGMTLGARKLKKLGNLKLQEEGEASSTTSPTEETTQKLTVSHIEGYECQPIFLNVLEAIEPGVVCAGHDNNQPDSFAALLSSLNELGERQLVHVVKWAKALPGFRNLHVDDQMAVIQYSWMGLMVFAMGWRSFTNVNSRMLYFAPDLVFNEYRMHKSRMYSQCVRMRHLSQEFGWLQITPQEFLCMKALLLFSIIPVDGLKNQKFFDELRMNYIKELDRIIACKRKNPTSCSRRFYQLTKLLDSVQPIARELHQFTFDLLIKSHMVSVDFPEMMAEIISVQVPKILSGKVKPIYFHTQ
# How it was run: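 Luminescence from an AR/GR-responsive MMTV-luciferase construct in MDA-kb2 breast carcinoma cells, read 30 min after ONE-Glo, following 16 hr co-treatment with compounds and 0.5 nM R1881.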
# [20] = molecular target: Estrogen receptor (Homo sapiens) (UniProt P03372); experiment: qHTS assay to identify small molecule antagonists of the estrogen receptor alpha (ER-alpha) signaling pathway using the BG1 cell line in the presence of 0.1 nM 17-beta-estradiol (AID 1259244); further: nearly all actives have a fitted effect of over 50% in size
# Chain of Estrogen receptor (Homo sapiens) (P03372 whole entry, looked up): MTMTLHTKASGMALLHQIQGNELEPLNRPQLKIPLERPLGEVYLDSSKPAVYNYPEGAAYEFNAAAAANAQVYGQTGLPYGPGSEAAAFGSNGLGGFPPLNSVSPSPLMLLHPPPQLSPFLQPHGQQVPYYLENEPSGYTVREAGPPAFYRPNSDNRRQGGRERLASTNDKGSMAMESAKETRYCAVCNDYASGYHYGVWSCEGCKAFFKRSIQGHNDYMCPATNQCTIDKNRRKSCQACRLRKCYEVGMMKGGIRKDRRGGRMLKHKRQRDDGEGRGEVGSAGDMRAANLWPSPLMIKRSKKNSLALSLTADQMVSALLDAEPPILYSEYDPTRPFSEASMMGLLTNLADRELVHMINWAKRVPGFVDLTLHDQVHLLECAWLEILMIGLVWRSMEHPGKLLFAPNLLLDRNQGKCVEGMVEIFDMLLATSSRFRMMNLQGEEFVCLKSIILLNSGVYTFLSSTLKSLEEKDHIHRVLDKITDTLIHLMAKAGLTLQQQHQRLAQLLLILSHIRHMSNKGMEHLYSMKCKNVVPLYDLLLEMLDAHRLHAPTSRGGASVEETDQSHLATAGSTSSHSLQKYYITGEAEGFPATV
# How it was run: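 Luciferase signal from VM7Luc4E2 ERE-reporter cells, co-dosed with test compound and 0.1 nM final 17beta-estradiol for 22 h, read with ONE-Glo.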
compound,measurement,setting,value
C[Si](C)=O,cytotoxicity increase,[1],-6.59% [at 6.97 µM]
same,"activity change, negative = cytotoxic",[2],0.315% [at 6.97 µM]
same,"activity change, negative = cytotoxicity",[3],0.58% [at 6.97 µM]
same,"activity change, negative = cytotoxicity",[4],-1.9% [at 6.97 µM]
same,activity change,[5],1.45% [at 6.97 µM]
same,"activity change, negative = cytotoxicity",[6],8.65% [at 6.97 µM]
same,cytotoxicity increase,[7],-1.81% [at 6.97 µM]
same,"activity change, negative = cytotoxicity",[8],-11.4% [at 8.39 µM]
same,"viability change, negative = cytotoxic",[9],2.02% [at 8.39 µM]
same,"activity change, negative = inhibition",[10],1.64% [at 8.39 µM]
same,"activity change, negative = cytotoxicity",[11],2.53% [at 8.39 µM]
same,"viability change, negative = cytotoxic",[12],-1.38% [at 8.39 µM]
same,"viability change, negative = cytotoxic",[13],0.12% [at 8.39 µM]
same,"activity change, negative = inhibition",[14],4.44% [at 8.39 µM]
NCCS,Potency,[1],inactive
same,outcome,[2],inactive
same,Potency,[3],inactive
same,Potency,[4],inactive
same,outcome,[5],inactive
same,Potency,[6],inactive
same,outcome,[7],inactive
same,Potency,[8],inactive
same,outcome,[9],inactive
same,outcome,[15],inactive
same,Potency,[10],inactive
same,outcome,[11],inactive
same,Potency,[12],inactive
same,Potency,[13],inactive
same,outcome,[16],inactive
same,Potency,[17],inactive
C=C(C)C(=O)OCc1ccccc1,Potency,[1],inactive
same,outcome,[2],inactive
same,Potency,[3],inactive
same,Potency,[4],inactive
same,outcome,[5],inactive
same,Potency,[6],inactive
same,outcome,[7],inactive
same,Potency,[8],inactive
same,outcome,[9],inactive
same,Potency,[10],inactive
same,outcome,[11],inactive
same,Potency,[12],inactive
same,Potency,[13],inactive
O=C(Nc1ccc(Cl)c(Cl)c1)C1CC1,Potency,[1],inactive
same,Potency,[18],inactive
same,outcome,[2],inactive
same,Potency,[3],9.52 µM (active)
same,Potency,[6],inactive
same,outcome,[7],inactive
same,Potency,[8],inactive
same,Potency,[19],5.96 µM (active)
same,outcome,[15],inactive
same,Potency,[10],inactive
same,outcome,[11],inactive
same,Potency,[12],inactive
same,Potency,[13],inactive
same,outcome,[16],inactive
same,Potency,[14],inactive
same,Potency,[17],inactive
CCOc1cc([N+](=O)[O-])c(OCC)cc1N1CCOCC1,Potency,[1],inactive
same,Potency,[18],inactive
same,outcome,[2],inactive
same,Potency,[3],15.5 µM (active)
same,Potency,[6],inactive
same,outcome,[7],inactive
same,outcome,[9],inactive
same,Potency,[20],inactive
same,Potency,[10],inactive
same,outcome,[11],inactive
same,Potency,[12],inactive
same,Potency,[13],inactive
same,outcome,[16],inactive
same,Potency,[14],inactive
same,Potency,[17],inactive
Oc1cn2c(n1)Nc1ccc(Cl)c(Cl)c1C2,cytotoxicity increase,[1],-1.99% [at 15.8 µM]
same,cytotoxicity increase,[18],1.16% [at 15.8 µM]
same,"activity change, negative = cytotoxic",[2],1.52% [at 15.8 µM]
same,"activity change, negative = cytotoxicity",[3],2% [at 15.8 µM]
same,activity change,[5],-3.07% [at 15.8 µM]
same,"activity change, negative = cytotoxicity",[6],-2.51% [at 15.8 µM]
same,cytotoxicity increase,[7],-5.9% [at 15.8 µM]
same,"activity, negative = inhibition",[19],16.6% [at 19 µM]
same,"activity change, negative = inhibition",[20],-26.8% [at 19 µM]
same,"activity change, negative = inhibition",[10],-1.7% [at 19 µM]
same,"activity change, negative = cytotoxicity",[11],1.3% [at 19 µM]
same,"viability change, negative = cytotoxic",[12],3.75% [at 19 µM]
same,"viability change, negative = cytotoxic",[13],-4.16% [at 19 µM]
same,activity change,[16],-0.534% [at 18.9 µM]
same,"activity change, negative = inhibition",[14],-20% [at 19 µM]
same,activation,[17],-3.28% [at 19 µM]
CCOC(=O)[C@H](CCc1ccccc1)N[C@@H](C)C(=O)N1C(=O)N(C)C[C@H]1C(=O)O,Potency,[1],inactive
same,outcome,[2],inactive
same,Potency,[3],inactive
same,Potency,[4],inactive
same,outcome,[5],inactive
same,Potency,[6],inactive
same,outcome,[7],inactive
same,Potency,[8],inactive
same,outcome,[9],inactive
same,Potency,[20],inactive
same,Potency,[10],inactive
same,outcome,[11],inactive
same,Potency,[12],inactive
same,Potency,[13],inactive
same,outcome,[16],inactive
same,Potency,[14],inactive
same,Potency,[17],inactive
